Calb FLC – affects C. albicans growth with fluconazole. growth inhibition, % (concentration not given with the values). C. albicans CaCi-2 (fluconazole-resistant clinical isolate) + fluconazole, Alamar Blue growth, 48 h. 300,000 tested, 0.57% active;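 active means growth inhibition above about 58% in most replicates, limit read from the data, passing the limit was not always enough; inconclusive means exactly half the replicates above a set limit; inactive means most replicates below a set limit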;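 further: all wells also contain fluconazole at 8 µg/ml as a sub-toxic cotreatment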
Efflux pump inh – blocks antifungal efflux pumps in multiplex yeast assay; inhibition, % at 10 µM; S. cerevisiae Candida pump triplex, Nile Red efflux; 330,000 tested, 0.44% active;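 active means plate passing quality check with inhibition over a set limit, or well fluorescence over plate mean plus 4 SD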;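 further: Nile Red retained in pooled yeast measured as flow cytometry median fluorescence; higher means more Nile Red kept so more efflux inhibition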
Cl transport mod – modulates chloride dependent transport by human KCC2; Q9H2X9; KCC2 cells, thallium flux FluoZin-2 fluorescence; B-score of Tl+ flux slope (higher = more flux/activation; lower = inhibition) at 10 µM; 190,000 tested, 2.2% active;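 active means thallium flux slope and its plate-corrected score both differing from the plate sample mean at a set confidence after two filtering rounds, in either direction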;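 further: slope of fluorescence scaled to starting intensity during 10 to 20 s after thallium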
H9c2 protect – myocardial damage modulation in H9c2 cells. H9c2 cardiomyocytes, H2O2 injury protection, ATPLite, 2 h. protection from H2O2 cell death, % at 20 µM. 360,000 tested, 0.63% active;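 active means compounds giving at least 50% protection of heart cells from peroxide-induced death in the single-dose screen, raw or plate-pattern-corrected value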
PHOSPHO1 inh – inhibitors of human PHOSPHO1 phosphatase | inhibition, % at 13.3 µM | 290,000 tested, 1.1% active | AID 1565 | recombinant PHOSPHO1, absorbance phosphatase assay; in the data active means inhibition above about 60%
Yeast cmpd fluor – flagged as fluorescent in efflux inhibitor counter-screen; 1,700 tested, 4% active; S. cerevisiae AD/pABC3, compound fluorescence, flow cytometry; AID 588517; shares compounds with Efflux pump inh; fluorescence ratio to DMSO, % at 10 µM;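 active means fluorescence ratio to DMSO above its plate's cutoff, the plate mean ratio plus 5 SD, cut at about 210% in these data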;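 further: unstained yeast with no Nile Red so the signal is compound autofluorescence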
Mdr1 pump inh – blocks the Candida albicans Mdr1 efflux pump in yeast; AID 588518; S. cerevisiae AD/CaMDR1, Nile Red efflux, flow cytometry; shares compounds with Efflux pump inh; inhibition, % at 10 µM; 1,700 tested, 1% active; in the data active means inhibition above about 26%;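 further: higher means more Nile Red retained so more efflux inhibition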
CaCdr2 efflux inh – inhibitors of Candida albicans Cdr2 efflux pump; shares compounds with Efflux pump inh; S. cerevisiae AD/CaCDR2, Nile Red retention, flow cytometry; Nile Red retention ratio vs DMSO, % at 10 µM; 1,700 tested, 4% active; AID 588520; in the data active means Nile Red retention ratio vs DMSO above about 190%;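 further: higher ratio means more blocking of Cdr2 efflux of the dye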
CaCdr1 efflux inh – Candida Cdr1 efflux pump inhibition | shares compounds with Efflux pump inh | S. cerevisiae AD/CaCDR1, Nile Red efflux, flow cytometry | inhibition, % at 10 µM | 1,700 tested, 1% active | AID 588522;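 active means inhibition above the screen-wide mean plus twice its standard deviation, cut at about 32% in these data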
A number is an active result; - = inactive; ? = inconclusive; . = not tested or not shown; + = active, no number. A selection: hits, their analogues and other compounds. The true share with any hit is near 3.3%.

SMILES | Calb FLC | Efflux pump inh | Cl transport mod | H9c2 protect | PHOSPHO1 inh | Yeast cmpd fluor | Mdr1 pump inh | CaCdr2 efflux inh | CaCdr1 efflux inh
CCN1/C(=C\C=C\C2=[N+](CC)c3ccccc3C2(C)C)C(C)(C)c2ccccc21 | - | 3.2 | - | - | - | . | - | 251 | -
O=c1[nH]c(=S)[nH]c(O)c1/C=C1/C=c2ccccc2=N1 | - | 0.5 | . | - | - | - | - | - | -
CN1C2CCC1C(C(=O)O)C(O)C2 (stereo not given) | . | - | . | - | . | . | . | . | .
Fc1ccccc1CN1CCN(c2ccc(Cl)cc2)CC1 | - | 1.7 | . | - | - | - | - | - | -
O=c1c2ccccc2nc(C[n+]2ccccc2)n1-c1cccc(C(F)(F)F)c1 | - | - | - | - | - | . | . | . | .
CC(C)[C@H]1C(=O)O[C@H](C(C)C)C(=O)N(C)[C@@H](C(C)C)C(=O)O[C@H](C(C)C)C(=O)N(C)[C@@H](C(C)C)C(=O)O[C@H](C(C)C)C(=O)N1C | 88 | 86 | - | - | - | - | 123 | - | 80
O=C(N/N=C/c1c(O)n(Cc2ccccc2)c(=O)[nH]c1=O)c1ccccc1O | ? | 14 | - | - | - | - | - | - | -
CC(C)c1ccc(NC(=O)CSc2nnc(OC(=O)N(C)C)n2C2CC2)cc1 | - | - | . | - | - | . | . | . | .
CC[n+]1c(/C=C/C=C/c2ccc(N(C)C)cc2)sc2ccccc21 | 102 | 9.9 | - | - | - | + | - | - | -
CC(Cc1ccccc1)[n+]1cc(/N=C(\N)[O-])on1 (stereo not given) | - | 1.1 | . | - | - | - | - | - | -
CC(=O)c1ccc2c(c1)C1C(Cl)C(Sc3ccccc3[N+](=O)[O-])CC1C(C(=O)O)N2 (stereo not given) | . | - | - | - | - | . | . | . | .
O=P(Nc1c(Cl)cccc1Cl)(c1ccccc1)c1nc2c(s1)CCCC2 (stereo not given) | - | 5.9 | - | - | - | - | - | - | -
S=P(N1CCCCCC1)(N1CC1)N1CC1 | . | . | . | - | . | . | . | . | .
O=c1c2ccccc2nc(/C=C/c2ccc(O)cc2)n1-c1cccc(O)c1 | - | - | - | - | - | . | . | . | .
C=CCN1C(=O)NC(=O)/C(=C/c2cc3c4c(c2)CCCN4CCC3)C1=O | - | 1.6 | - | - | - | - | - | - | -
Cc1nc2ccccc2c(=O)n1-c1ccc(Cl)c(Cl)c1 | - | - | . | - | . | . | . | . | .
